# Screening data deposited in PubChem BioAssay by several laboratories.
# A selection: hits, their analogues and other compounds. The true share with any hit is near 4.7%.
# rCAG RNA binder: binders of r(CAG) RNA repeats, primary screen, biochemical, fluorescence | r(CAG) RNA repeat, TO-PRO-1 dye displacement fluorescence | inhibition, % at 3 µM | actives 1.3% (n = 370,000);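 active = inhibition above the plate cutoff, the mean of all test compounds on that plate plus 3 SD, cut at about 35% in these data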;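 also: 0% = DMSO alone and 100% = 100 µM mitoxantrone as full dye displacement; higher means more dye released from RNA so lower well fluorescence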
# ADAM10 inh: human ADAM10 inhibitors, primary screen, biochemical, QFRET, HTS; Disintegrin and metalloproteinase domain-containing protein 10 (Homo sapiens), O14672; recombinant ADAM10, EDANS/DABCYL FRET peptide cleavage, 3 h; inhibition, % at 7 µM; actives 0.62% (n = 370,000);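 active = inhibition above a per-campaign cutoff equal to the mean of compounds falling between control-based bounds plus 3 SD, cut at about 20% in these data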;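 also: 0% = DMSO wells while the 100% control is not disclosed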
# proKLK7 act: proKLK7 zymogen activators, primary screen, biochemical, fluorescence intensity | purified proKLK7, EDANS-DABCYL substrate fluorescence; 100% is mature enzyme control, 0% vehicle | activation, % at 7 µM | Kallikrein-7 (Homo sapiens), P49862 | actives 0.9% (n = 370,000);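 active = activation above the mean of all tested compounds plus 3 SD, computed per campaign excluding outliers beyond control limits, cut at about 13% in these data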
# Target sequence (P49862 whole entry, looked up): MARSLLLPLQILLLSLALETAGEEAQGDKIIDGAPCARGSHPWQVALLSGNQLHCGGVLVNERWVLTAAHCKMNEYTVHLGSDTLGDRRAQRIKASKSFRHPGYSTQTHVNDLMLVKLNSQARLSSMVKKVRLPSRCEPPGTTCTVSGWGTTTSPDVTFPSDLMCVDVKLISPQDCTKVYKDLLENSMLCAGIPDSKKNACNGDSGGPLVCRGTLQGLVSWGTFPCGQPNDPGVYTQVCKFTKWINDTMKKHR
# DSG3 Ab inh: inhibitors of pemphigus antibody binding to DSG3, primary screen, biochemical, bead-based, flow cytometry, scFv-GFP; actives 0.48% (n = 310,000); DSG3-coupled beads, scFv-anti-DSG3-GFP binding; active compounds read low; binding (percent of control), % at 10 µM; AID 588358, 2011; Desmoglein-3 (Homo sapiens), P32926;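 active = binding more than 3 SD below its plate's average and above zero; inconclusive = below that plate limit but binding exactly zero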;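 also: hits lower antibody fragment binding to DSG3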
# MPTP block: mitochondrial permeability transition pore inhibitors, primary screen, biochemical, isolated mouse mitochondria, absorbance | actives 1.4% (n = 360,000) | inhibition, % at 10 µM | Ca2+ swelling absorbance, 30 min | AID 602449, 2012;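 active = inhibition of 50% or more, scaled per plate between neutral and stimulator controls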;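 also: 0% = DMSO wells given calcium and 100% = 1 mM EGTA wells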
# ADAM17 inh: ADAM17 inhibitors, primary screen, biochemical, QFRET | AID 720648, 2013 | Disintegrin and metalloproteinase domain-containing protein 17 (Homo sapiens), P78536 | recombinant ADAM17, EDANS/DABCYL FRET peptide cleavage | inhibition, % at 6.95 µM | actives 0.83% (n = 370,000);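 active = inhibition above the mean of compounds lying between control limits plus 3 SD, set per campaign, cut at about 8.5% in these data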;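 also: 0% = DMSO-only wells as the low control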
# MPTP counter: fluorescence retest of MPTP screen hits in isolated mitochondria, single concentration. AID 624504, 2012. membrane potential, Rhodamine 123 fluorescence. shares compounds with MPTP block. actives 78% (n = 5,000). inhibition, % at 10 µM; in the data active = inhibition above about 22%;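 also: 0% = DMSO vehicle and 100% = positive control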
# MPTP abs DR: mitochondrial permeability transition pore inhibitors, dose response, biochemical, absorbance, uHTS hits | shares compounds with MPTP block | isolated mitochondria swelling | IC50, µM | actives 58% (n = 780); in the data active = IC50 below about 20 µM
# MPTP cs DR: fluorescent counter-screen in isolated mitochondria, dose response, counter-screen for MPTP inhibitor project, biochemical, fluorescence, uHTS hits; shares compounds with MPTP block; IC50, µM; isolated mitochondria counterscreen, fluorescence read-out; actives 49% (n = 780); in the data active = IC50 below about 80 µM
# * = called active by the depositor; i = inactive; ? = inconclusive; · = no result given.
SMILES,rCAG RNA binder,ADAM10 inh,proKLK7 act,DSG3 Ab inh,MPTP block,ADAM17 inh,MPTP counter,others
Cc1cccnc1NC(=S)Nc1ccc(Cl)c(Cl)c1,4.0,4.6,0.1,101.8,89.6*,0.6,96.5*,
Cc1ccc(Nc2nc(-c3cccs3)cs2)nc1,7.4,-14.7,0.8,144.8,-1.0,-1.6,·,
CCSc1nnc(NC(=O)CSc2nc(CC)nc3c2c(=O)n(C)c(=O)n3C)s1,-0.9,-14.8,0.0,102.5,66.2*,-0.9,19.4,MPTP abs DR=i;MPTP cs DR=>80
CSc1nnc2c(n1)C[C@H](c1ccccc1)[C@@H](C)[C@@H](C(=O)N1CCCC1)C2,2.6,-7.0,0.3,·,·,-0.1,·,
CC(Cc1cccs1)NC(=S)Nc1ccc(Cl)cc1 (stereo not drawn),10.3,1.2,0.4,108.5,83.3*,-0.5,94.9*,
C[C@H]1[C@H](c2ccccc2)Oc2cccc(NCCc3ccccc3)c2S(=O)(=O)N1Cc1ccc(F)cc1,5.1,-6.4,-0.1,·,·,0.1,·,
CCCCN1CCN(C(=O)C2CCN(S(=O)(=O)c3ccc4[nH]c(=O)oc4c3)CC2)CC1,6.7,-8.1,0.2,·,·,-4.1,·,
O=C(NCc1ccco1)c1ccc(N2CCCCC2)c([N+](=O)[O-])c1,-2.5,-2.1,-0.1,113.0,0.1,1.0,·,
COc1ccccc1C(=O)CN1C(=O)NC2(CCc3ccccc32)C1=O (stereo not drawn),-1.8,-16.0,0.0,122.6,0.0,-11.5,·,
COc1cc2ccnc(C=NO)c2cc1OC,3.4,i,-4.5,105.6,0.0,-258.8,·,
CCOC(=O)C1=C(C(=O)OCC)C2N(Cc3ccc(Br)cc3)c3ccccc3[C@@]23C[C@@H](C(=O)OC)N(S(=O)(=O)c2ccc(C(F)(F)F)cc2)C3=N1 (stereo partly drawn),13.4,4.3,-0.8,·,·,8.5,·,
CCCCNC(=S)Nc1ccc(-c2nc3ccc(C)cc3s2)cc1,6.0,i,3.3,84.2,88.1*,-312.7,86.5*,
CC(C)(C)CC(C)(C)NCC(O)COc1ccc2c(c1)CCC2 (stereo not drawn),3.4,-4.3,0.1,75.4,95.0*,-3.7,-11.6,MPTP abs DR=4.24*;MPTP cs DR=48.3*
COC(=O)[C@]12C[C@H](CC(=O)N3CCN(C(=O)C4CC4)CC3)C(=O)N(CCc3ccc(OC)c(OC)c3)C1=C[C@H](C(C)C)O[C@@H]2C1CC1,-0.8,-1.6,0.1,·,·,-3.4,·,
FC(F)(F)c1cccc(NC(=S)Nc2ccc(Cl)c(Cl)c2)c1,5.5,-1.9,-0.5,100.4,80.8*,1.5,65.2*,
CCCCCc1c2c(cc(O)c1C(=O)O)OC(=O)c1c(cc(OC)cc1C(=O)CCCC)O2,·,·,·,102.1,90.0*,·,28.0*,
COc1ccccc1-c1cnc(C(O)c2ccc(Cl)c(Cl)c2)[nH]1 (stereo not drawn),3.0,0.9,0.0,·,4.3,1.1,·,
CN(C)S(=O)(=O)c1ccc(C(=O)Nc2nc(-c3cc4ccccc4o3)cs2)cc1,1.1,-33.1,-10.8,96.0,84.6*,-4.0,87.4*,
Clc1ccc(/C=C/c2nc3ccccc3[nH]2)c(Cl)c1,12.7,i,-2.2,107.0,86.2*,i,79.4*,
O=C(Nc1ccc(Cl)cc1)C1=Cc2ccccc2OC1,4.3,4.9,0.1,94.1,88.9*,7.0,107.9*,
Cc1ccc2c(COC(=O)CNC(=O)c3ccco3)cc(=O)oc2c1C,8.8,-20.9,0.5,90.8,-0.2,-5.0,·,
CN(C)CCNC(=O)Nc1ccc(Cl)c(Cl)c1,3.6,-4.3,-0.1,100.3,71.0*,-2.8,94.3*,
O=C(Nc1ccccc1C(F)(F)F)c1cc(-c2cccc(O)c2)on1,0.5,-3.0,0.2,96.9,8.2,-5.1,·,
COC(=O)c1cc2c(c3c4ccccc4n(S(=O)(=O)c4ccc(OC)cc4)c13)C(=O)N(Cc1ccc(C(F)(F)F)cc1)C2,12.4,-1.3,0.3,·,·,1.9,·,
O=C(Nc1ccc(Cl)cc1)c1ccc2c(c1)OCO2,-1.4,-16.2,-0.3,110.7,0.4,-5.3,·,
SMILES,rCAG RNA binder,ADAM10 inh,proKLK7 act,DSG3 Ab inh,MPTP block,ADAM17 inh,MPTP counter,others
CCCCCCCCNS(=O)(=O)CCNCc1ccccc1OC,1.5,8.1,0.4,100.8,0.9,-0.6,·,
Cc1cc(C)n(C(=O)c2cc([N+](=O)[O-])cc([N+](=O)[O-])c2)n1,1.9,-4.5,-1.5,114.8,0.0,-4.3,·,
CN(/N=C/c1cc(Cl)cc(Cl)c1O)C(=S)NC(C)(C)C,20.1,-7.9,-3.4,111.5,85.1*,-4.7,74.7*,
CCC(NC(=O)c1ccc2nc(Cc3ccc(OC)cc3)oc2c1)c1ccncc1 (stereo not drawn),-0.9,-1.7,-1.0,71.7,65.5*,-3.4,75.8*,
Cc1ccc(-n2ncc3c(N4CCCC(C)C4)ncnc32)c(C)c1 (stereo not drawn),-1.1,-3.8,0.5,102.0,58.7*,0.6,42.8*,
CCc1cc2c(NCc3ccccc3)nc(C)nc2s1,-5.8,-10.4,0.2,111.2,91.2*,-5.4,64.6*,
Cc1cc(O)c(C(C)C)cc1N=Nc1ccccc1C(=O)O,20.1,2.5,-0.3,91.2,76.2*,0.3,51.8*,
CCOC(=O)C1CCCN(S(=O)(=O)c2ccc(S(=O)(=O)N(CC)CC)cc2)C1 (stereo not drawn),-5.3,-1.1,0.6,100.6,96.7*,-1.6,102.3*,
COC(=O)c1ccc(NC(=S)NCCc2ccccc2C)cc1,1.3,17.3,-0.3,·,99.9*,4.8,82.6*,
Cc1nc2ccccc2n1Cc1ccc(Cl)cc1,0.7,-4.2,0.7,103.8,93.5*,-1.4,95.5*,
OC1COC(c2ccccc2)OC1C1OC(c2ccccc2)OCC1O (stereo not drawn),0.2,-11.7,-0.2,99.6,0.0,-4.0,·,
Cc1c(C(=O)Nc2ccc(F)cc2)cn2c(nc3ccccc32)c1C#N,0.6,-18.4,0.4,102.0,1.6,-7.0,·,
COc1ccc(-n2c(SCC(=O)N3CCCC3)nnc2-c2ccncc2)cc1,2.6,-0.1,0.3,·,·,0.0,·,
CCOc1cc(/C=C2/C(=N)N3C=CSC3=NC2=O)ccc1OCCCOc1ccccc1C,1.6,-89.6,2.4,100.2,0.1,-35.7,·,
